According to PubChem BioAssay (NCATS):
Results filed as inconclusive are left out. Active and inactive are the calls of the source. Calls come from the whole dose curve; as a rule, active = well fitted curve in the direction sought with a large enough effect; inconclusive = small, poorly fitted or top-dose-only effect, or another doubt; inactive = no such curve, though single readings can be large; an effect the other way counts as inactive or inconclusive.

What was measured:
[1] = target: Cytochrome P450 3A4 (Homo sapiens) (UniProt P08684); test: qHTS for inhibitors of CYP3A4 against the NCATS DSHEA and TCM libraries (AID 1919971); conditions: recombinant CYP3A4 enzyme activity, luminescence qHTS; note: potency is the fitted concentration of half-maximal effect
Chain of Cytochrome P450 3A4 (Homo sapiens) (P08684 whole entry, looked up): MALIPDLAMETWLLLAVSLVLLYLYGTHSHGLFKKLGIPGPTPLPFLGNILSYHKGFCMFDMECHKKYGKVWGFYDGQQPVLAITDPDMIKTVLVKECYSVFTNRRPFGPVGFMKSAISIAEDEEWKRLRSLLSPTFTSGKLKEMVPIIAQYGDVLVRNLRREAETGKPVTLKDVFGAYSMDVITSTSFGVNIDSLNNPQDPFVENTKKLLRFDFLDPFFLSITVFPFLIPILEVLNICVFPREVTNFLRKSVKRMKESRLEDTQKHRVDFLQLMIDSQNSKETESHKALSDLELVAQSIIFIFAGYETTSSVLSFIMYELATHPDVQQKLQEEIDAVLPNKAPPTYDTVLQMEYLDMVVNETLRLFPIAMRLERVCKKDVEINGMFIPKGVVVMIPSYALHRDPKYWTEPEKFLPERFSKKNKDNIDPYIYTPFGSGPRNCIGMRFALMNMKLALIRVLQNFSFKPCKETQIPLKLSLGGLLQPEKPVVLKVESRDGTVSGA
Source text: (§1) Assay Development and Screening Technology Laboratory (ADST)
(§2) National Center for Advancing Translational Sciences (NCATS), Rockville, MD
(§3) National Institute of Health (NIH), Bethesda, Maryland
(§4) Dietary Supplements and Natural Products have minor oversight of their safety and efficacy. We assembled a collection of Dietary Supplements and Natural Products (DSNP) as well as Traditional Chinese Medicinal (TCM) Plant extracts, which were screened against an in vitro panel of assays, including a liver cytochrome p450 enzyme panel, CAR/PXR signaling pathways, and P-gp transporter assays, to assess their activity. This pipeline facilitated the interrogation of Natural Product-Drug Interaction (NaPDI) through prominent metabolizing pathways. In addition, we compared the activity profiles of the DSNP/TCM substances with those of an approved drug collection. Many of the approved drugs have well-annotated mechanisms of action (MOA) while the MOAs for most of the DSNP and TCM samples remain unknown. […] Overall, we highlight four significant bioactivity profiles (measured by p-values) as examples of this prediction. […] To profile potential P-gp activity, a differential cell viability was measured against two cell lines: a parental KB-3-1 human cervical adenocarcinoma cell line and the drug-resistant subline KB-8-5-11 that overexpresses P-gp. […]
(§5) 9; Read; Luminescence; ViewLux plate reader. […]

[2] = target: Cytochrome P450 2D6 (Homo sapiens) (UniProt P10635); test: qHTS for inhibitors of CYP2D6 against the NCATS DSHEA and TCM libraries (AID 1919972); conditions: CYP2D6 enzymatic inhibition, luminescence qHTS; note: potency is the fitted concentration of half-maximal effect
Chain of Cytochrome P450 2D6 (Homo sapiens) (P10635 whole entry, looked up): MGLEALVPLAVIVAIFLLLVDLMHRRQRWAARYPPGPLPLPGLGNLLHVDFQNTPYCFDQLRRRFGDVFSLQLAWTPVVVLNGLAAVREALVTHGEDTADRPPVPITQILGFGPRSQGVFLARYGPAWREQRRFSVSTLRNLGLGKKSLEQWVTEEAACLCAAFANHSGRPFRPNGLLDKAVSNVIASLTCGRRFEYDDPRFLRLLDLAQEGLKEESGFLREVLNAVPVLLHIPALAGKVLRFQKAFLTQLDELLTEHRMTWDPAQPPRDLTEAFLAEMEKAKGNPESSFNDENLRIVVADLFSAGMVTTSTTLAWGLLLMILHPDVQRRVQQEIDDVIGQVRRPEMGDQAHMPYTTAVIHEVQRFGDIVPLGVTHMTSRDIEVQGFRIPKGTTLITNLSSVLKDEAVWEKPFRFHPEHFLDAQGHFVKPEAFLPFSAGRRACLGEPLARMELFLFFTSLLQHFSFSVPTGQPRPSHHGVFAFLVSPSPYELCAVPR
Outline: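 qHTS, concentration–response format with most substances from 19.5 nM. CYP2D6 + pro-luciferin substrate, 15 min with compound, then 1x NADPH regen, 30–45 min RT dark. Glo detection 30 min, luminescence. Quinidine control.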

[3] = target: Cytochrome P450 2C9 (Homo sapiens) (UniProt P11712); test: qHTS for inhibitors of CYP2C9 against the NCATS DSHEA and TCM libraries (AID 1919973); conditions: recombinant CYP2C9 enzyme activity, luminescence; note: potency is the fitted concentration of half-maximal effect
Chain of Cytochrome P450 2C9 (Homo sapiens) (P11712 whole entry, looked up): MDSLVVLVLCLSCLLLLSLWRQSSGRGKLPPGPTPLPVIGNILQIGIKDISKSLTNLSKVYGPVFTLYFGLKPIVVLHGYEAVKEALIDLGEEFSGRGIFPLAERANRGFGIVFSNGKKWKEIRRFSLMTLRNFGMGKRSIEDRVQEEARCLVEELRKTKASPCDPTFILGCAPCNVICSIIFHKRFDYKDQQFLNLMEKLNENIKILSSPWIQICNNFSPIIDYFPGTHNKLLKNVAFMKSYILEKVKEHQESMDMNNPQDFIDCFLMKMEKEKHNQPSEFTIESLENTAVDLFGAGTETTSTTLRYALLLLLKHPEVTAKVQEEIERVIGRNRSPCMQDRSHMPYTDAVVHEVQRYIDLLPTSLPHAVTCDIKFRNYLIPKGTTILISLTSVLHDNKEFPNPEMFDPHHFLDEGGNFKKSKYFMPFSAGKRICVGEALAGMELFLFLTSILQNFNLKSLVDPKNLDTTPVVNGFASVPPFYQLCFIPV
Source text: as §1, §2, §3, §4, §5

[4] = target: Cytochrome P450 2C19 (Homo sapiens) (UniProt P33261); test: qHTS for inhibitors of CYP2C19 against the NCATS DSHEA and TCM libraries (AID 1919974); conditions: CYP2C19 enzyme inhibition, luminescence qHTS;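 note: luminescence from luciferin released by CYP2C19 oxidation of a pro-luciferin substrate; potency is the fitted concentration of half-maximal effect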
Chain of Cytochrome P450 2C19 (Homo sapiens) (P33261 whole entry, looked up, canonical isoform): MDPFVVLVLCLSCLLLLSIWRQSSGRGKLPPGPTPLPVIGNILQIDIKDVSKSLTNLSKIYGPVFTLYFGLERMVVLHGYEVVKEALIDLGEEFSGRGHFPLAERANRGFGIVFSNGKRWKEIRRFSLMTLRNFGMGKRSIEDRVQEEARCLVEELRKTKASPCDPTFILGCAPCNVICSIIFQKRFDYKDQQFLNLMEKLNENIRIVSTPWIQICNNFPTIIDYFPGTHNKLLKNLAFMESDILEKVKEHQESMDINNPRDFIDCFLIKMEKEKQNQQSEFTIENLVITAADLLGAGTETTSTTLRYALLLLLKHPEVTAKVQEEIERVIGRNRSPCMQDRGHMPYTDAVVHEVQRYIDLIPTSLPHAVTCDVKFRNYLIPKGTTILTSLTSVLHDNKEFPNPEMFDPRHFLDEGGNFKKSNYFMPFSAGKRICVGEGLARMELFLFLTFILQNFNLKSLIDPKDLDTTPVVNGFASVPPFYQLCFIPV
Outline: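 Isoform-specific enzyme and substrate levels; enzyme-free wells as background. Reaction: 1x NADPH regenerating system, 30-45 min, room temperature, shielded from light; luminescent detection reagent added, 30 min.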

[5] = KB-3-1 P-gp reporter qHTS against the NCATS DSHEA and TCM libraries (AID 1919975); conditions: KB-3-1 parental cells, CellTiter-Glo luminescence viability, 72 h; series mostly up to 26.1 µM
Outline: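 CellTiter-Glo luminescence viability readout; KB-3-1 parental cells, 500/well, attached ~4 h, then compound for ~72 h, 37C, 5% CO2. Bortezomib intraplate control.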

[6] = target: Cytochrome P450 1A2 (Homo sapiens) (UniProt P05177); test: qHTS for inhibitors of CYPIA2 against the NCATS DSHEA and TCM libraries (AID 1919976); conditions: recombinant CYP1A2 enzyme activity, luminescence; note: potency is the fitted concentration of half-maximal effect
Chain of Cytochrome P450 1A2 (Homo sapiens) (P05177 whole entry, looked up): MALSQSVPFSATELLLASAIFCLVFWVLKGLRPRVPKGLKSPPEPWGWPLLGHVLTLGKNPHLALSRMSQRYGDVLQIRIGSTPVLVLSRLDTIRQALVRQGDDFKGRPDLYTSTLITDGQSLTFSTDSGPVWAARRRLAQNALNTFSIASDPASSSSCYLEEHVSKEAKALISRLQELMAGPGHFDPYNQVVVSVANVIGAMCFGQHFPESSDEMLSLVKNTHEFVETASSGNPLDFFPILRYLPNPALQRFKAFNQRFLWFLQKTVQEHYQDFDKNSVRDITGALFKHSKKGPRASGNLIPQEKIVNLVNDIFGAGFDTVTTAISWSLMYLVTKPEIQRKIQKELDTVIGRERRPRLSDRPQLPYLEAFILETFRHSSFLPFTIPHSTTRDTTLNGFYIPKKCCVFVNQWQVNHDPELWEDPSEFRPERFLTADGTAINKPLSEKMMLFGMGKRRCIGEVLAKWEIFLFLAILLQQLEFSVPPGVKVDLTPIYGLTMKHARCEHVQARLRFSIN
Outline: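 Furafylline served as the plate control. Compounds met CYP1A2 and pro-luciferin substrate 15 min before NADPH regeneration solution (1x) was added; after 30-45 min at RT, P450-Glo reagent was added for 30 min and luminescence was measured.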

[7] = Dual reporter qHTS for agonist of Pregnane X Receptor (hPXR) against the NCATS DSHEA and TCM libraries: Fluorescence readout (AID 1920058); conditions: PXR dual reporter cells; series mostly up to 40 µM
Outline: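 In this qHTS counter-read, reporter-bearing HepG2 cells in charcoal-stripped serum received substances for approximately 24 h before viability was assessed fluorometrically with CellTiter-Fluor.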

[8] = target: Nuclear receptor subfamily 1 group I member 2 (Homo sapiens) (UniProt O75469); test: Dual reporter qHTS for agonist of Pregnane X Receptor (hPXR) against the NCATS DSHEA and TCM libraries: Luminescence readout (AID 1920059); conditions: hPXR dual reporter cells, luciferase luminescence agonist; series mostly up to 40 µM
Chain of Nuclear receptor subfamily 1 group I member 2 (Homo sapiens) (O75469 whole entry, looked up): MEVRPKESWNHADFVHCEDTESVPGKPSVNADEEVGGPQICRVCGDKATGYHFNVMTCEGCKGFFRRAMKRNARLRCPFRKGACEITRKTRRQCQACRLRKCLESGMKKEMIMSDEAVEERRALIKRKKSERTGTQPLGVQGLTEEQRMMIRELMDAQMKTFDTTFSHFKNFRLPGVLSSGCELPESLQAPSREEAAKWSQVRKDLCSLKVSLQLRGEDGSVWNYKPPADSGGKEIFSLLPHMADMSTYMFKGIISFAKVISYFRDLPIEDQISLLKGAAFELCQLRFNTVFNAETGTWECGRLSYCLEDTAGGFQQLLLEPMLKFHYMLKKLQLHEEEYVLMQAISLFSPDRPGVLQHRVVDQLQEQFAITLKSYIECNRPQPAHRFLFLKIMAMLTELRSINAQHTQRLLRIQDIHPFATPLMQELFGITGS
Outline: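 Luminescent PXR reporter read (ONE-Glo) after a CellTiter-Fluor viability read, following 24 h, 37C treatment of HepG2 cells stably carrying hPXR-Luc.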

Measured: Potency

Cc1cc(O)c2c(c1)C(=O)c1cc(O)cc(O)c1C2=O
inactive: [5] | [7] | [8]
active: [1] 10 µM | [2] 22.4 µM | [3] 8.91 µM | [4] 22.4 µM | [6] 8.91 µM
